Results filed as inconclusive are left out. Values without a mark were called inactive. Calls of active or inactive are those of the source. Calls come from the whole dose curve; as a rule, active = well fitted cell-killing curve with a large enough effect; inconclusive = small, poorly fitted or top-dose-only effect, or effect the other way; inactive = no such curve, though single readings can be large or run the other way.
Tests used:
[1] = Viability qHTS for spleen associated tyrosine kinase inhibitor (SYKi) naive MV4-11 cells (AID 1963823); note: nearly all actives have a fitted effect of over 40% in size
Outline: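 Viability of MV4-11 AML cells lacking prior SYK inhibitor exposure is scored by CellTiter-Glo luminescence following 72 hr compound incubation at 37 C, 5% CO2, seeded at 500 cells per well.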

[2] = Viability qHTS for spleen associated tyrosine kinase inhibitor (SYKi) drug resistant MV4-11 cells (AID 1963824); note: nearly all actives have a fitted effect of over 35% in size
Outline: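 CellTiter-Glo luminescence, read 10 min after reagent addition, reports viability after a 72 hr compound exposure. Cells are an MV4-11 line made resistant to SYK inhibition, seeded at 500 per well onto compound-containing plates.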
Potency is the fitted concentration of half-maximal effect.

Row | Structure (SMILES) | Potency [1] | Potency [2] | viability (% of control) [1] | viability, % of control [2]
1 | O=C(O)/C=C/c1ccc(-c2ccc(O)c(C34CC5CC(CC(C5)C3)C4)c2)cc1 | 184 nM (active) | 103 nM (active) | – | –
2 | CCCC(Nc1nc(-c2ccc(NC(=O)NCC)c(OC)c2)ncc1C)c1cccnc1 (stereo not given) | 58 nM (active) | 130 nM (active) | – | –
3 | C[C@@H]1O[C@@H](O[C@H]2[C@H](O)[C@@H](C(=O)O)O[C@@H](O[C@H]3CC[C@@]4(C)C(CC[C@]5(C)C4CC=C4C6CC(C)(C)CC[C@]6(C(=O)O)CC[C@]45C)C3(C)C)[C@@H]2O[C@@H]2O[C@H](CO)[C@@H](O)[C@H](O)[C@H]2O)[C@H](O)[C@H](O)[C@H]1O (stereo not given in full) | – | – | 72.6% [at 9.25 µM] | 81.7% [at 9.25 µM]
4 | CCC(C)CNCC(=O)N1CCc2sccc2C1COc1cccc(C)c1 (stereo not given) | 9200 nM (active) | 9200 nM (active) | – | –
5 | C=C1CCC[C@]2(C)CC[C@@H](C(=C)C(=O)O)[C@H](O)[C@@H]12 | inactive | inactive | – | –
